In PubChem BioAssay (EPA / NIEHS):
Inconclusive results are not listed. Activity calls are given as the source filed them. The calls were made as follows, unless noted: active = hit-call score of the fitted dose curve at least 0.9, where 1 is the maximum; inactive = score below 0.9.

How the values were obtained:
[1] = ATG_NFI_CIS: Attagene CIS-FACTORIAL HepG2 Assay for human Nuclear Factor I (NFI) (AID 2282989); conditions: HepG2 cis-regulatory reporter, NFI response element transcription; actives raise or lower the signal
Procedure, shortened: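 Read-out: reporter mRNA via RT-PCR plus capillary electrophoresis with fluorescence detection. Transiently transfected HepG2 (endogenous TF activity on cis promoters), 24 h compound exposure; gain or loss of signal fitted against DMSO.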

[2] = biological target: Myc proto-oncogene protein (Homo sapiens) (UniProt P01106); test: ATG_Myc_CIS: Attagene CIS-FACTORIAL HepG2 Assay for human Myelocytomatosis (Myc) Proto-Oncogene Transcription Factor (AID 2282990); conditions: HepG2, Attagene cis-reporter transcription factor activity; actives raise or lower the signal
Sequence of Myc proto-oncogene protein (Homo sapiens) (P01106 whole entry, looked up, the tested form may be a part): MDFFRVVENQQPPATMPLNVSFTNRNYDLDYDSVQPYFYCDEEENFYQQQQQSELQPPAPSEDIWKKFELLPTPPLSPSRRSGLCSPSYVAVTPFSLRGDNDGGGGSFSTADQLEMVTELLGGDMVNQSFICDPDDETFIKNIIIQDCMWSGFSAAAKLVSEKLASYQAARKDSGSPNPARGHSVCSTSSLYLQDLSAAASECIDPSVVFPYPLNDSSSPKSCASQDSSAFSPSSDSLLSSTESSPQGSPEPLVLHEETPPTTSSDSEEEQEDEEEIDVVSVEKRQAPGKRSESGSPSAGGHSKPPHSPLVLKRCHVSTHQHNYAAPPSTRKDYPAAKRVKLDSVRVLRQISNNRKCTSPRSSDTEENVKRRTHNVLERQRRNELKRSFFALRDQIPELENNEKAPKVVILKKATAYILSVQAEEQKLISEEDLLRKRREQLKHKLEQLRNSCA
Procedure, shortened: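 Fluorescence intensity of reporter-specific cDNA fragments, separated by capillary electrophoresis, gives the signal. Transfected HepG2 cells carrying cis-promoter reporter constructs are incubated with compound for 24 h; DMSO serves as baseline.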

[3] = ATG_NF_kB_CIS: Attagene CIS-FACTORIAL HepG2 Assay for human Nuclear Factor Kappa B (NF-kB) (AID 2282991); conditions: HepG2 Attagene cis-factorial NF-kB reporter mRNA; actives raise or lower the signal
Procedure, shortened: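 HepG2, transient multi-reporter transfection, cis promoter elements (endogenous TFs). 24 h exposure. Total RNA → RT → PCR → 6-FAM label → HpaI → CE. Gain/loss vs DMSO.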

[4] = ATG_NRF2_ARE_CIS: Attagene CIS-FACTORIAL HepG2 Assay for human Nuclear Factor Erythroid 2 Related Factor 2 (NFR2) response to Antioxidant Response Elements (ARE) (AID 2282992); conditions: HepG2 Attagene ARE/NRF2 reporter, transcription factor activity; actives raise or lower the signal;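 as to AC50: reporter mRNA level measured by RT-PCR and capillary electrophoresis fluorescence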
Procedure, shortened: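 Cis-factorial assay: transfected HepG2 reporter library, 24 h dosing, mRNA readout via RT-PCR/CE; DMSO-referenced bidirectional analysis.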

[5] = ATG_Oct_MLP_CIS: Attagene CIS-FACTORIAL HepG2 Assay for human Octamer-Binding Transcription Factor (Oct) (AID 2282993); conditions: HepG2 Attagene cis-factorial Oct reporter, mRNA; actives raise or lower the signal
Procedure, shortened: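 Read-out: reporter mRNA via RT-PCR plus capillary electrophoresis of 6-FAM-labelled fragments. Transiently transfected HepG2, 24 h exposure, endogenous TF activity on cis elements. Gain or loss of signal fitted relative to DMSO.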

[6] = biological target: Cellular tumor antigen p53 (Homo sapiens) (UniProt P04637); test: ATG_p53_CIS: Attagene CIS-FACTORIAL HepG2 Assay for human p53 Transcription Factor (AID 2282994); conditions: HepG2 p53 cis-element reporter, Attagene mRNA; actives raise or lower the signal
Sequence of Cellular tumor antigen p53 (Homo sapiens) (P04637 whole entry, looked up): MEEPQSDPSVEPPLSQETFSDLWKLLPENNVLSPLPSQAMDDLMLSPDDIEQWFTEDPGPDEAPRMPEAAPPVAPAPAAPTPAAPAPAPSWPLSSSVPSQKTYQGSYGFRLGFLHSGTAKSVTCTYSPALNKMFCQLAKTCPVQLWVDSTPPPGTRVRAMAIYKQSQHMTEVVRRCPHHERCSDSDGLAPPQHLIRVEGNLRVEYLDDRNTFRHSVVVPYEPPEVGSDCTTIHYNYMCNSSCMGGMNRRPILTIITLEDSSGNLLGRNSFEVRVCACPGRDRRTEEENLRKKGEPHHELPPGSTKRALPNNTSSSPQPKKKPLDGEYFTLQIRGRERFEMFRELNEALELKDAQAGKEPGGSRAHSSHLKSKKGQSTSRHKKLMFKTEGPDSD
Procedure, shortened: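 Using HepG2 hepatoma cells carrying cis-acting multiplexed reporters, mRNA induction is detected after a 24 h exposure. Gain- and loss-of-signal responses are fitted relative to DMSO-treated cells.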

[7] = biological target: human Peroxisome Proliferator-activated Receptor alpha (PPARa), PPARA (gene 5465) (UniProt Q07869); test: ATG_PPARa_TRANS: Attagene TRANS-FACTORIAL HepG2 Assay for human Peroxisome Proliferator-activated Receptor alpha (PPARa) (AID 2283001; active = hit-call score of the fitted dose curve at least 0.9, where 1 is the maximum;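 as to AC50: potency for gain of reporter signal over DMSO so agonist or activator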)
Sequence of human Peroxisome Proliferator-activated Receptor alpha (PPARa), PPARA (gene 5465) (Q07869 whole entry, looked up, the tested form may be a part): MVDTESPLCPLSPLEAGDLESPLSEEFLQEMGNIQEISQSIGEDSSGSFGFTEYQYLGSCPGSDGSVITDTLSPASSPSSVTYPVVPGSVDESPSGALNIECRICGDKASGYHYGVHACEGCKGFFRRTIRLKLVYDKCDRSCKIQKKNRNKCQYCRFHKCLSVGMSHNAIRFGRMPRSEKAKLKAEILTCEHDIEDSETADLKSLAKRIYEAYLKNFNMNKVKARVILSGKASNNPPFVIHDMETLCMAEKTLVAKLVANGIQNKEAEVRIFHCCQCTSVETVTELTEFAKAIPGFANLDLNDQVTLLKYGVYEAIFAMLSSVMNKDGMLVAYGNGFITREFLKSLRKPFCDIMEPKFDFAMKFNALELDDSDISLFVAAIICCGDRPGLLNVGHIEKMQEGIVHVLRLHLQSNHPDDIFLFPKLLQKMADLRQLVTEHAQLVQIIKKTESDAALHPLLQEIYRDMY
Procedure, shortened: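 HepG2 cells transiently transfected with multiplexed GAL4-UAS reporters driven by exogenous chimeric NR-Gal4 proteins; reporter mRNA measured after 24 h dosing. Read-out by RT-PCR, 6-FAM labelling, HpaI digestion and capillary electrophoresis; gain of signal versus DMSO.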

[8] = biological target: human Peroxisome Proliferator-activated Receptor delta (PPARd), PPARD (gene 5467) (UniProt Q03181); test: ATG_PPARd_TRANS: Attagene TRANS-FACTORIAL HepG2 Assay for human Peroxisome Proliferator-activated Receptor delta (PPARd) (AID 2283002; active = hit-call score of the fitted dose curve at least 0.9, where 1 is the maximum)
Sequence of human Peroxisome Proliferator-activated Receptor delta (PPARd), PPARD (gene 5467) (Q03181 whole entry, looked up, the tested form may be a part): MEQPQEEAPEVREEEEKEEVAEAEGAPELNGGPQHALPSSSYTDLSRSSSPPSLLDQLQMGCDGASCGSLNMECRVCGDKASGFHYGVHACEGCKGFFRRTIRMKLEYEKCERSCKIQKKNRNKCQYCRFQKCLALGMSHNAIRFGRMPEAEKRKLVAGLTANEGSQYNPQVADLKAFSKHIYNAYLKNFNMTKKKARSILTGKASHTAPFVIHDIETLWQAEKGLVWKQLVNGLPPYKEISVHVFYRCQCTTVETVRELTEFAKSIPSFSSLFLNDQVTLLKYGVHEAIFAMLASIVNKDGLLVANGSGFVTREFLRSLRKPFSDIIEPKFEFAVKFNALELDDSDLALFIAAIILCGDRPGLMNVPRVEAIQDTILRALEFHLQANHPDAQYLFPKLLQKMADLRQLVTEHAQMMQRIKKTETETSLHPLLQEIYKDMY
Procedure, shortened: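 Fluorescence from capillary electrophoresis of labelled RT-PCR reporter fragments gives the signal; DMSO sets baseline. Cells: HepG2 transiently carrying GAL4-UAS reporter units plus chimeric nuclear receptor-Gal4 proteins, exposed to chemicals for 24 h.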

[9] = biological target: Nuclear receptor subfamily 1 group I member 2 (Homo sapiens) (UniProt O75469); test: ATG_PXR_TRANS: Attagene TRANS-FACTORIAL HepG2 Assay for human Pregnane X Receptor (PXR) (AID 2283008; active = hit-call score of the fitted dose curve at least 0.9, where 1 is the maximum)
Sequence of Nuclear receptor subfamily 1 group I member 2 (Homo sapiens) (O75469 whole entry, looked up, the tested form may be a part): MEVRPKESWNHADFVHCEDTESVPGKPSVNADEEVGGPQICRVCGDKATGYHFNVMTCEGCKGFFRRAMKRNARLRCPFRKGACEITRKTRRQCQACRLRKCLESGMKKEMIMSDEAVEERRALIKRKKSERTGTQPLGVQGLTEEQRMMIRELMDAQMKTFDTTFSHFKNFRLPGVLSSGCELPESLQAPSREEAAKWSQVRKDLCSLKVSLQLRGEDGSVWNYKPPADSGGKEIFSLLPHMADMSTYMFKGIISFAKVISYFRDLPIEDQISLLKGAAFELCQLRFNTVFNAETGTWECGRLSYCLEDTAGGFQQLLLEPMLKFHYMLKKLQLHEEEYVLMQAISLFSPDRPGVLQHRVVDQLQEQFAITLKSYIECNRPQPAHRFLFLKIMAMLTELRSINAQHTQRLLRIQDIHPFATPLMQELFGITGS
Procedure, shortened: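 Fluorescence intensity of FAM-labelled, HpaI-digested reporter amplicons, separated by capillary electrophoresis, quantifies induction. HepG2 cells with PXR-Gal4 trans-reporter system were exposed 24 h; DMSO defines baseline.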

[10] = BSK_3C_TissueFactor: BioMAP Diversity Plus: 3C Assay for Tissue Factor Biomarker Activity (AID 2282997); conditions: BioMAP 3C HUVEC, tissue factor biomarker readout; actives raise or lower the signal
Procedure, shortened: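 HUVEC were treated 24 h, then surface tissue factor measured by ELISA and fitted bidirectionally against DMSO. Parallel SRB total-protein staining assessed overt cytotoxicity at the same time point.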

[11] = BSK_3C_uPAR: BioMAP Diversity Plus: 3C Assay for Urokinase-type plasminogen activator receptor (uPAR) Biomarker Activity (AID 2282998); conditions: BioMAP 3C HUVEC, uPAR biomarker ELISA; actives raise or lower the signal
Procedure, shortened: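 HUVEC primary cells; 24 h post-dose; uPAR by ELISA; gain or loss of signal fitted bidirectionally vs DMSO baseline.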

[12] = BSK_3C_VCAM1: BioMAP Diversity Plus: 3C Assay for Vascular cell adhesion molecule 1 (VCAM1) Biomarker Activity (AID 2282999); conditions: BioMAP 3C HUVEC, VCAM1 ELISA, cytokine-stimulated; actives raise or lower the signal
Procedure, shortened: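 Human umbilical vein endothelial cells (3C system), biomarker read by ELISA 24 h after dosing; bidirectional fit against DMSO baseline. Cytotoxicity tracked by SRB total-protein staining in parallel cultures at biomarker time.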

[13] = BSK_4H_Eotaxin3: BioMAP Diversity Plus: 4H Assay for Eotaxin 3 Biomarker Activity (AID 2283000); conditions: primary human endothelial cells (HUVEC); actives raise or lower the signal
Procedure, shortened: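 Eotaxin-3 (CCL26) levels were measured by ELISA in HUVEC primary cultures 24 h post-dosing. Gain or loss of signal was fitted in both directions, with DMSO serving as baseline and negative control.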

[14] = read-out: Intercellular Adhesion Molecule 1 (ICAM1), ICAM1 (gene 3383); test: BSK_3C_ICAM1: BioMAP Diversity Plus: 3C Assay for Intercellular Adhesion Molecule 1 (ICAM1) Biomarker Activity (AID 2283003); conditions: primary human endothelial cells (HUVEC); actives raise or lower the signal
Procedure, shortened: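 HUVEC primary cells stimulated under 3C conditions; ICAM1 measured by ELISA 24 h after compound dosing. Curves fitted bidirectionally against the DMSO baseline. Overt cytotoxicity checked by SRB staining of parallel cultures.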

[15] = biological target: human Retinoic Acid Receptor beta (RARb), RARB (gene 5915) (UniProt P10826); test: ATG_RARb_TRANS: Attagene TRANS-FACTORIAL HepG2 Assay for human Retinoic Acid Receptor beta (AID 2283004; active = hit-call score of the fitted dose curve at least 0.9, where 1 is the maximum)
Sequence of human Retinoic Acid Receptor beta (RARb), RARB (gene 5915) (P10826 whole entry, looked up, the tested form may be a part): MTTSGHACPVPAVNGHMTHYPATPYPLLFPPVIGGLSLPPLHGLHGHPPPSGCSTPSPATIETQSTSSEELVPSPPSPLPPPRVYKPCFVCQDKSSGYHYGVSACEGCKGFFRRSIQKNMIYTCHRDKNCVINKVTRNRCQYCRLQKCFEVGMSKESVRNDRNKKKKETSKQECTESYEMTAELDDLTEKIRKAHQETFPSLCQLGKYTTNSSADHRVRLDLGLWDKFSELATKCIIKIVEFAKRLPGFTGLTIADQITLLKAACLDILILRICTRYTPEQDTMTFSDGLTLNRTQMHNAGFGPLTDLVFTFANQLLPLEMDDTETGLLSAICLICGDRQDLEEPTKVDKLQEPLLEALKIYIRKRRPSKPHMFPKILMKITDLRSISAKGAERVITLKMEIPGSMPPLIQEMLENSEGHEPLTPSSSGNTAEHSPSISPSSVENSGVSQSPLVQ
Procedure, shortened: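 HepG2 cells were transiently transfected with GAL4-UAS reporter units that report activity of exogenous chimeric NR-Gal4 proteins, then exposed to compound for 24 h. Reporter mRNA was quantified by RT-PCR with capillary electrophoresis fluorescence, as gain of signal over DMSO.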

[16] = biological target: Retinoic acid receptor alpha (Homo sapiens) (UniProt P10276); test: ATG_RARa_TRANS: Attagene TRANS-FACTORIAL HepG2 Assay for human Retinoic Acid Receptor alpha (RARa) (AID 2283005; active = hit-call score of the fitted dose curve at least 0.9, where 1 is the maximum)
Sequence of Retinoic acid receptor alpha (Homo sapiens) (P10276 whole entry, looked up, the tested form may be a part): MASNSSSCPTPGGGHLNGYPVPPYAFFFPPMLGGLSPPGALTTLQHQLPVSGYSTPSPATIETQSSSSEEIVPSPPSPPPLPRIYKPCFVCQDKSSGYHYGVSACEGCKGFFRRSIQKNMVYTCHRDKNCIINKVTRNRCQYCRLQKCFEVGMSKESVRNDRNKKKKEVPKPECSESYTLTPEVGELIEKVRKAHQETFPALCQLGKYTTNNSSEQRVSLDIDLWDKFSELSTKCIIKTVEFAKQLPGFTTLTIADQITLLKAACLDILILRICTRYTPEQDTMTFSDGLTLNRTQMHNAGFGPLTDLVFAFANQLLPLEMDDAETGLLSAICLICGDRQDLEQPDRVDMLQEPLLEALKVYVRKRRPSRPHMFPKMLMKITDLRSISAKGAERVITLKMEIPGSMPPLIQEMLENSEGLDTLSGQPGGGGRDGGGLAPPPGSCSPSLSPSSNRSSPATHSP
Procedure, shortened: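 HepG2 transiently transfected with multiplex GAL4-UAS reporter units including a human RARa–GAL4 chimera; 24 h compound exposure. Reporter mRNA quantified by RT-PCR, 6-FAM labeling and capillary electrophoresis; gain of signal versus DMSO.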

[17] = BSK_3C_Proliferation: Cell Proliferation Assessment in the BioMAP Diversity Plus: 3C Assay (AID 2283006); conditions: primary human endothelial cells (HUVEC);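 as to AC50: potency may reflect either rise or fall in cell number versus DMSO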
Procedure, shortened: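 Subconfluent HUVEC (3C system) cultured with chemical; relative cell number read at 48 h by sulforhodamine B total-protein staining (0.1% SRB after 10% TCA fixation, 560 nm). Bidirectional fit relative to DMSO.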

[18] = biological target: Peroxisome proliferator-activated receptor gamma (Homo sapiens) (UniProt P37231); test: ATG_PPARg_TRANS: Attagene TRANS-FACTORIAL HepG2 Assay for human Peroxisome Proliferator-activated Receptor-gamma (PPARg) (AID 2283007; active = hit-call score of the fitted dose curve at least 0.9, where 1 is the maximum)
Sequence of Peroxisome proliferator-activated receptor gamma (Homo sapiens) (P37231 whole entry, looked up): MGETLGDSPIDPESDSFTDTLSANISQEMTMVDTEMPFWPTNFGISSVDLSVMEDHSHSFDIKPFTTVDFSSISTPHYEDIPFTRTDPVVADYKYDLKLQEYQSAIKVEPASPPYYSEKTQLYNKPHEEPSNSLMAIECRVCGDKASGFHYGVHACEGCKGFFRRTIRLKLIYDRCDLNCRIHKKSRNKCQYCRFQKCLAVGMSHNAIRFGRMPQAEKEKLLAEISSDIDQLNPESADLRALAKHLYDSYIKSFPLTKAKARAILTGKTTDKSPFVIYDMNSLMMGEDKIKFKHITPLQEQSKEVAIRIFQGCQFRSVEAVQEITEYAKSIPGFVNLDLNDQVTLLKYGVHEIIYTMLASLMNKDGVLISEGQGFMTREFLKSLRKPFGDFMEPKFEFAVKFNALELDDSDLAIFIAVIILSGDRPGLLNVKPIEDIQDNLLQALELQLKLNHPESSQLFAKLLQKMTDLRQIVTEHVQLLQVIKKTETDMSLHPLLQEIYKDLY
Procedure, shortened: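 Multiplexed reporter transcription units in HepG2, 24 h dosing, reporter transcripts quantified by fluorescent RT-PCR and capillary electrophoresis. Increase over DMSO scored.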

[19] = biological target: human Retinoic Acid Receptor gamma (RARg), RARG (gene 5916) (UniProt P13631); test: ATG_RARg_TRANS: Attagene TRANS-FACTORIAL HepG2 Assay for human Retinoic Acid Receptor gamma (RARg) (AID 2283009; active = hit-call score of the fitted dose curve at least 0.9, where 1 is the maximum)
Sequence of human Retinoic Acid Receptor gamma (RARg), RARG (gene 5916) (P13631 whole entry, looked up, the tested form may be a part): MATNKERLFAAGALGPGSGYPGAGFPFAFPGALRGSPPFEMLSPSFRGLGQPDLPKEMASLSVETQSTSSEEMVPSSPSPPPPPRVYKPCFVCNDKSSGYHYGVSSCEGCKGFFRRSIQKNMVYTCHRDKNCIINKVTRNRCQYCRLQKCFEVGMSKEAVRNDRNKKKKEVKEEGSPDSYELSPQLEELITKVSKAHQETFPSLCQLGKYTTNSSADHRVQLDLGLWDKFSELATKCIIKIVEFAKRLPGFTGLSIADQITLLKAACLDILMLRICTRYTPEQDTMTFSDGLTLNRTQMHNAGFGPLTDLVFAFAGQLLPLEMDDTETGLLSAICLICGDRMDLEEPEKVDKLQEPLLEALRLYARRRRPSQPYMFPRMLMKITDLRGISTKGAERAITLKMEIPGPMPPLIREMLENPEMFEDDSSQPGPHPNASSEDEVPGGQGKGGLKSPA
Procedure, shortened: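 HepG2 transiently transfected with GAL4-UAS reporter units and chimeric NR-Gal4 constructs; 24 h compound exposure. Reporter mRNA quantified by RT-PCR, FAM labeling, HpaI digestion and capillary electrophoresis; gain-of-signal versus DMSO.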

[20] = biological target: human RAR-related Orphan Receptor beta (RORb), RORB (gene 6096) (UniProt Q92753); test: ATG_RORb_TRANS: Attagene TRANS-FACTORIAL HepG2 Assay for human RAR-related Orphan Receptor beta (RORb) (AID 2283010; active = hit-call score of the fitted dose curve at least 0.9, where 1 is the maximum)
Sequence of human RAR-related Orphan Receptor beta (RORb), RORB (gene 6096) (Q92753 whole entry, looked up, the tested form may be a part): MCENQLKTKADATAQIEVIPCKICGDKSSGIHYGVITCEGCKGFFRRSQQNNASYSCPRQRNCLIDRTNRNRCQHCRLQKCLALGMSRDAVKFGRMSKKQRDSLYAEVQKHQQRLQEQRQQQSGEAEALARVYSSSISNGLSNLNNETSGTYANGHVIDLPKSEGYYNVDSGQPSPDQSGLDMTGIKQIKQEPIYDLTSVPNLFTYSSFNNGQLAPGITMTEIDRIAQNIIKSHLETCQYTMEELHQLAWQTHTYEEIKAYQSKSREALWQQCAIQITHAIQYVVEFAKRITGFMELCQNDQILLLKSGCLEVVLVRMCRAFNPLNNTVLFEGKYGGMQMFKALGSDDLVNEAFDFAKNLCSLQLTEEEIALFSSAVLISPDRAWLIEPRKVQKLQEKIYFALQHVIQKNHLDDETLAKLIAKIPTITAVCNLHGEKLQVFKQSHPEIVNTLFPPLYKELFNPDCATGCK
Procedure, shortened: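 HepG2 cells transiently transfected with GAL4-UAS reporter units expressing chimeric NR-Gal4 protein; reporter mRNA measured 24 h after dosing by RT-PCR, 6-FAM labelling and capillary electrophoresis. Gain-of-signal fitted relative to DMSO baseline.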

Measured: AC50

NC(=O)c1ccccc1O
inactive: [1] | [2] | [3] | [4] | [5] | [6] | [7] | [8] | [9]

O=C(OCC1CCC2OC2C1)C1CCC2OC2C1 (stereo unspecified)
inactive: [1] | [2] | [3] | [4] | [5] | [6]

C#CC1(O)CC[C@H]2[C@@H]3CCC4=CCCC[C@@H]4[C@H]3CC[C@@]21C (stereo partly specified)
active: [4] 22 µM | [6] 33.4 µM | [10] 8.34 µM | [11] 9.84 µM | [12] 10.4 µM | [13] 11.1 µM | [14] 10.7 µM | [17] 11 µM | [9] 2.14 µM
not listed: [7] | [20]
inactive: all other assays above

C=CC(=O)OCC(Br)CBr (stereo unspecified)
inactive: [2] | [5] | [20]
active: [1] 163 µM | [3] 56.6 µM | [4] 24.8 µM | [6] 165 µM | [10] 20 µM | [11] 34.2 µM | [12] 18.4 µM | [13] 20 µM | [14] 30.1 µM | [17] 9.42 µM | [18] 51.6 µM | [9] 100 µM

NC(=O)N=NC(N)=O
inactive: [1] | [2] | [3] | [4] | [5] | [6] | [7] | [8] | [18] | [9]

CC(C)C(=O)C(C)C
active: [4] 27.1 µM | [5] 29.2 µM | [18] 6.38 µM
not listed: [7] | [9] | [15] | [16] | [19] | [20]
inactive: all other assays above

CCCCCCCCc1ccc(Nc2ccc(CCCCCCCC)cc2)cc1
active: [9] 1.68 µM
not listed: [7] | [8] | [20]
inactive: all other assays above

C=CCOCC(O)CCl (stereo unspecified)
active: [4] 63 µM | [9] 47.2 µM
not listed: [16] | [20]
inactive: all other assays above

CC(C)CCCCCOC(=O)CCS
inactive: [1] | [2] | [3] | [4] | [5] | [6] | [8] | [18] | [20]
active: [7] 9.41 µM | [9] 27.1 µM

O=C(Cl)c1cc(C(=O)Cl)cc(C(=O)Cl)c1
active: [4] 158 µM | [10] 12.2 µM | [11] 10.2 µM | [12] 12.7 µM | [13] 25.8 µM | [14] 12.7 µM | [17] 6.87 µM
inactive: [1] | [2] | [3] | [5] | [6] | [8] | [18]

O=C(C=Cc1ccccc1)OCc1ccccc1
active: [4] 34.4 µM | [18] 0.162 µM
inactive: [1] | [2] | [3] | [5] | [6] | [7] | [8] | [9]

O=[N+]([O-])C1(Br)COCOC1
inactive: [1] | [2] | [4] | [5] | [7] | [15] | [18]
active: [3] 51.7 µM | [6] 53.8 µM

CCCCNc1ccc(NCCCC)c2c1C(=O)c1ccccc1C2=O
active: [4] 1.47 µM
not listed: [7] | [8] | [15] | [16] | [19] | [20]
inactive: all other assays above

CCCCCCCCCCC=CC#N
active: [4] 114 µM | [7] 38 µM | [18] 28.2 µM | [9] 29.9 µM
inactive: [1] | [2] | [3] | [5] | [6] | [8] | [20]

C[C@]12C=CC(=O)C=C1CC[C@@H]1[C@@H]2[C@@H](O)C[C@@]2(C)[C@H]1CC[C@]2(O)C(=O)CO
inactive: [1] | [2] | [3] | [4] | [5] | [6] | [7] | [8]
active: [9] 25.9 µM

O=C(Nc1ccccc1SSc1ccccc1NC(=O)c1ccccc1)c1ccccc1
inactive: [1] | [2] | [3] | [5] | [6] | [14]
active: [4] 29.2 µM | [10] 1.15 µM | [11] 9.54 µM | [12] 11.5 µM | [13] 20 µM | [7] 23.4 µM | [17] 5.29 µM | [18] 17.7 µM | [9] 8.27 µM

CC=CC(F)(F)C(F)(F)C(F)(F)F
inactive: [1] | [2] | [3] | [4] | [5] | [6] | [7] | [8] | [18] | [9]

CC(=O)[C@H]1[C@H](C#N)C[C@H]2[C@@H]3CC=C4C[C@@H](O)CC[C@]4(C)[C@H]3CC[C@@]21C
inactive: [1] | [2] | [3] | [4] | [5] | [6] | [7] | [8] | [15] | [9] | [20]
